# Assay outcomes as filed in PubChem BioAssay.
# Shown are actives, neighbours in structure and some others; about 1.2% of the full set was active somewhere.
# Avidin fluor – compound fluoresces at 488/530 nm on avidin beads; compound fluorescence 488/530 nm, flow cytometry; active compounds read high; fluorescence (KMESF) at 10 µM; hit rate 0.38% among 220,000; in the data active = fluorescence above about 47
# RGS7-Gao – human RGS7-Galphao interaction regulation | P09471 | Multiplexed bead flow cytometry, RGS7-Galphao binding; actives lie on both sides | binding response (% of control), % at 10 µM | hit rate 0.35% among 220,000 | AID 1439; in the data active = binding response below about 49% or above about 150%; inconclusive = no clear call, values can overlap the other calls; inactive = in between;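 also: fluorescent Galphao held in activated GDP-AlF4 state binding bead-coupled RGS7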
# Target sequence (P09471 whole entry, looked up): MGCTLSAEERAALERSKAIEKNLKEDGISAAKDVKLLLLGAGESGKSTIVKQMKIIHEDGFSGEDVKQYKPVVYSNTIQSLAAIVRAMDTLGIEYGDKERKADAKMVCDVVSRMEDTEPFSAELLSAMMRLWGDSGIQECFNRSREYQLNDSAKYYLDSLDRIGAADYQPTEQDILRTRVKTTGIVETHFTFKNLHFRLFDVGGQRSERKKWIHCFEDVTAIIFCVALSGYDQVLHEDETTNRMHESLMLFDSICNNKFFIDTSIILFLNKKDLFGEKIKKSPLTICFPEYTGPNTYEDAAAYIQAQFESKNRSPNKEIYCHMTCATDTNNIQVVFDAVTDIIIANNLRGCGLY
# RGS8-Gao reg – modulates binding of RGS8 to human Galphao; AID 1423; hit rate 0.34% among 220,000; P09471; multiplexed bead flow cytometry; actives lie on both sides; response (percent of control binding), % at 10 µM; in the data active = response below about 60% or above about 140%; inactive = in between;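 also: Galphao activated as the GDP aluminium fluoride complex binding bead-coupled RGS8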
# GSH bead fluor – GSH bead compound fluorescence profile. GSH beads flow cytometry, compound fluorescence 488/530 nm; active compounds read high. fluorescence (KMESF) at 10 µM. hit rate 0.25% among 190,000. AID 1776; in the data active = fluorescence above about 89;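 also: glutathione beads carrying GST-tagged Bcl family fusion proteins plus one bare bead set; values are compound well signal with DMSO vehicle wells as background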
# RGS16-Gao – modulates binding between human RGS16 and Galphao. bead-based flow cytometry RGS16-Galphao binding, fluorescence; actives lie on both sides. hit rate 0.38% among 220,000. binding response (% of control), % at 10 µM. O15492+P09471;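 also: Galphao activated by GDP with aluminum fluoride before binding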
# RGS4-Gao reg – human RGS4-Galphao interaction regulation | binding response (% of control), % at 10 µM | Multiplexed bead flow cytometry, RGS4-Galphao binding; actives lie on both sides | hit rate 0.33% among 220,000 | AID 1415 | P09471; in the data active = binding response below about 49% or above about 150%; inactive = in between;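 also: fluorescent Galphao activated with aluminum fluoride binding bead-coupled RGS4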
# RGS4-Gao HTS – modulates binding between human RGS4 and Galphao; shares compounds with RGS16-Gao; multiplexed bead flow cytometry, RGS–Galpha-o binding; RGS4–Galpha-o binding response, % at 10 µM; hit rate 99% among 1,600; AID 1504;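 also: fluorescently labeled Galpha-o bound to GDP with aluminium fluoride binding biotinylated RGS beads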
# Avidin counter – biotin-avidin bead binding disruption counter-screen | AID 1783 | 1,700 tested, under 10 active | streptavidin beads, fluorescein-biotin binding, flow cytometry | shares compounds with RGS16-Gao | inhibition, % at 10 µM;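 active = inhibition above 50%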;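 also: median green fluorescence of gated singlet beads compared with DMSO control wells; 0% = DMSO wells and 100% = complete loss of bead fluorescence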
# RGS8-Gao confirm – RGS8-Galphao interaction regulation, single point confirmation; hit rate 3% among 1,700; AID 1836; shares compounds with RGS16-Gao; binding response (% of control), % at 10 µM; bead-based flow cytometry RGS8-Galphao binding, fluorescence; actives lie on both sides; in the data active = binding response below about 72% or above about 130%; inactive = in between;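 also: Galphao activated as GDP AlF4 complex before binding bead RGS8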
# RGS7-Gao confirm – confirmation of regulators of human RGS7-Galphao interaction | shares compounds with RGS16-Gao | bead-based flow cytometry RGS7-Galphao binding; actives lie on both sides | response (percent of control binding), % at 10 µM | hit rate 7.8% among 1,700; in the data active = response below about 75% or above about 130%; inactive = in between;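 also: fluorescent Galphao activated with GDP and aluminum fluoride binding bead-coupled RGS7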
# RGS16-Gao conf – confirmation of regulators of human RGS16-Galphao interaction; shares compounds with RGS16-Gao; bead-based flow cytometry, RGS16-Galphao binding; actives lie on both sides; response (% of control binding), % at 10 µM; hit rate 4% among 1,700; in the data active = response below about 74% or above about 130%; inactive = in between;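 also: Galphao activated as the GDP aluminium fluoride complex binding bead-coupled RGS16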
# RGS4-Gao confirm – confirmation of regulators of human RGS4-Galphao interaction; RGS4-Galphao binding, multiplexed bead flow cytometry; actives lie on both sides; hit rate 4% among 1,700; binding response (% of control), % at 10 µM; shares compounds with RGS16-Gao; in the data active = binding response below about 74% or above about 130%; inactive = in between
# RGS19-Gao conf – RGS19-Galphao interaction regulation, single point confirmation; response (percent of control binding), % at 10 µM; bead-based flow cytometry RGS19-Galphao binding; actives lie on both sides; shares compounds with RGS16-Gao; AID 1841; hit rate 5% among 1,700; in the data active = response below about 50% or above about 160%; inactive = in between;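 also: 100% = no compound control and 0% = blank background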
# Target sequence (P09471 whole entry, looked up): as above
# Target sequence (P49795 whole entry, looked up): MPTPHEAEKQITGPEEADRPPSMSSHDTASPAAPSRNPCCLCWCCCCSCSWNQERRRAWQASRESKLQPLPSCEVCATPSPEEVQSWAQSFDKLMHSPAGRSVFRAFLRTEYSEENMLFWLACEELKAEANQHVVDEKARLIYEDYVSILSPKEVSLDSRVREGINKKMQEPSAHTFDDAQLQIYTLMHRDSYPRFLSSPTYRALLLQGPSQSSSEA
# Numbers without * were called inactive; ? = inconclusive; · = no result given; + = active, no number; [ ] = another dose, or the depositor's remark. Unless noted, no rule for the calls is given here.
SMILES,Avidin fluor,RGS7-Gao,RGS8-Gao reg,GSH bead fluor,RGS16-Gao,RGS4-Gao reg,RGS4-Gao HTS,Avidin counter,RGS8-Gao confirm,RGS7-Gao confirm,RGS16-Gao conf,RGS4-Gao confirm,RGS19-Gao conf
NNC(=O)c1ccc(Cn2cccn2)o1,9,?,103,·,107,109,·,·,·,·,·,·,·
O=[N+]([O-])/C(C(Cl)=C(Cl)Cl)=C1\Nc2ccccc2O1,8,?,101,·,101,103,·,·,·,·,·,·,·
C=CCN=C(NC#N)SC,7,?,104,·,106,107,·,·,·,·,·,·,·
O=C1CSC(=Nc2ccc(Cl)cc2)N1Cc1cccnc1,-1,?,55*,·,19*,5.3*,·,0,93,90,93,94,109
CCCC(=O)N(c1ccc(F)cc1)C1C=CS(=O)(=O)C1 (stereo unspecified),8,99,99,5,99,99,·,·,·,·,·,·,·
O=C(CSc1nnc(Cc2ccccc2)o1)N1CCCc2ccccc21,·,98,99,43,·,93,·,-1,100,105,101,101,83
NS(=O)(=O)c1cccnc1Nc1c(Cl)cccc1Cl,108*,179*[activator],128,202*,213*[activator],208*[activator],·,0,104,108,106,106,103
CCNS(=O)(=O)c1ccc(CCC(=O)NCc2ccccc2)cc1,11,104,101,13,99,102,·,·,·,·,·,·,·
CCC(=O)Nc1cc(-c2nn(CC(=O)N3CCCCC3)c(=O)c3ccccc23)ccc1N1CCOCC1,143*,155*[activator],100,34,108,117,117*,-2,104,100,103,101,112
Cc1ccc(NC(=O)Cn2sc3nc(C)cc(C)c3c2=O)c(Cl)c1,2,?,67,·,16*,88,88*,0,65*,88,22*,82,18*
CNc1nc(-c2c[nH]c3ccccc23)cs1,93*,151*[activator],111,24,202*[activator],192*[activator],·,-2,98,101,97,101,105
Cc1ccc(C2=C(CC(=O)O)C(=O)CC2)cc1,6,91,76,7,22*,92,92*,0,103,104,101,101,147
COC(=O)C(C)NC(=O)C(C)NC(=O)OCc1ccccc1 (stereo unspecified),·,·,·,15,·,·,·,-1,91,87,91,94,87
CC(C)(C)NC(=O)C(c1cccs1)N(Cc1cccs1)C(=O)c1csnn1 (stereo unspecified),6,94,99,13,90,100,·,·,·,·,·,·,·
CC1=C(C(=O)OC(C)C)C(c2cccc(F)c2)N2C(=O)C(C)SC2=N1 (stereo unspecified),·,·,·,20,·,·,·,0,101,98,99,100,90
COc1cc(OC)c(-c2nc3c[n+](CC(=O)c4ccccc4)ccc3n2C)cc1OC,8,101,98,36,87,102,·,·,·,·,·,·,·
COc1cc(/C=N/Nc2nc3ccccc3s2)cc([N+](=O)[O-])c1O,·,·,·,·,·,·,·,-3,96,96,95,101,91
Cn1ccnc1C(O)(c1ccccc1)c1ccccc1,7,?,102,·,100,104,·,·,·,·,·,·,·
Cc1ccc2nc(N(CCCN(C)C)C(=O)c3ccco3)sc2c1,252*,+[activator],237*[activator],232*,+[activator],+[activator],·,0,101,93,100,98,101
CS(=O)(=O)N(CCC#N)Cc1ccco1,10,100,102,24,99,99,·,·,·,·,·,·,·
CCN(CC)S(=O)(=O)c1cc(C(=O)Nc2nncs2)c(Cl)cc1Cl,·,·,77,14,57,105,·,0,97,96,91,94,91
COc1ccccc1OCCOCCOc1c(C)cc(C)cc1Br,13,106,122,9,227*[activator],110,110*,2,97,96,98,99,93
CC1(C)Cc2c(sc(NC(=O)c3ccco3)c2C#N)CO1,·,-35*,2.6*,13,-105*,-105*,·,2,101,103,102,102,99
O=C(Nc1ccccc1)N(CCCN1CCOCC1)Cc1cc2cc3c(cc2[nH]c1=O)OCCO3,34,99,101,22,101,103,·,·,·,·,·,·,·
NC(=O)[C@@H]1CCNc2c(I)cc([N+](=O)[O-])cc2C(=O)N[C@@H](CCC(=O)O)C(=O)N[C@@H](CO)C(=O)N1,10,99,134,25,404*[activator],108,108*,·,·,·,·,·,·
CC(=O)OCCCNc1cc(Sc2nc3ccccc3s2)c2nonc2c1[N+](=O)[O-],-2,96,51*,24,8.5*,83,83*,0,78,78,82,96,26*
Cc1ccc(C(=O)NC(O)C(Cl)Cl)cc1 (stereo unspecified),2,113,104,19,175*[activator],161*[activator],·,2,103,103,102,102,107
Cc1ccc(-n2c(C)n[nH]c2=S)cc1C,11,103,103,9,107,102,·,·,·,·,·,·,·
Cc1nc2c(-c3ccc(Cl)cc3)cnn2c2c1CCC2,9,98,102,66,102,101,·,·,·,·,·,·,·
O=C(NCCSCc1ccc(Cl)cc1Cl)c1ccc(CN2CCOCC2)cc1,-1,-2.0*,13*,10,-10*,-21*,·,1,99,100,99,99,108
